Experimental findings from PubChem BioAssay AID1259400 (National Center for Advancing Translational Sciences (NCATS), 2018) are described below.

“And” between values parts separate entries of the source, which are not always exact repeats. Equal values may be shown once. In all, about 350,000 compounds went through this assay and about 2,100 (0.6%) were called active. About 1% were inconclusive and are not listed.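 Rule for the calls: active = activity change of -60% or lower, but not beyond a set lower limit; inconclusive = change between -60% and -40%, or beyond the set limit; inactive = change above -40%.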 The list comes from a sample in which actives are over-represented; it also holds similar structures and randomly drawn compounds. Where a structure was tested more than once in an assay, its records may differ in their call.
% is set by controls: 0 for no effect and ±100 for the full control effect.

For the experiment, the target named is Relaxin receptor 1 (Homo sapiens) (UniProt Q9HBX9). Nature of the experiment: qHTS Assay for Antagonists of the Relaxin Receptor RXFP1. Conditions: HEK293-RXFP1, relaxin-stimulated cAMP HTRF, 30 min; at 57.5 µM; stronger effect = lower value.
Sequence of Relaxin receptor 1 (Homo sapiens) (Q9HBX9 whole entry, looked up): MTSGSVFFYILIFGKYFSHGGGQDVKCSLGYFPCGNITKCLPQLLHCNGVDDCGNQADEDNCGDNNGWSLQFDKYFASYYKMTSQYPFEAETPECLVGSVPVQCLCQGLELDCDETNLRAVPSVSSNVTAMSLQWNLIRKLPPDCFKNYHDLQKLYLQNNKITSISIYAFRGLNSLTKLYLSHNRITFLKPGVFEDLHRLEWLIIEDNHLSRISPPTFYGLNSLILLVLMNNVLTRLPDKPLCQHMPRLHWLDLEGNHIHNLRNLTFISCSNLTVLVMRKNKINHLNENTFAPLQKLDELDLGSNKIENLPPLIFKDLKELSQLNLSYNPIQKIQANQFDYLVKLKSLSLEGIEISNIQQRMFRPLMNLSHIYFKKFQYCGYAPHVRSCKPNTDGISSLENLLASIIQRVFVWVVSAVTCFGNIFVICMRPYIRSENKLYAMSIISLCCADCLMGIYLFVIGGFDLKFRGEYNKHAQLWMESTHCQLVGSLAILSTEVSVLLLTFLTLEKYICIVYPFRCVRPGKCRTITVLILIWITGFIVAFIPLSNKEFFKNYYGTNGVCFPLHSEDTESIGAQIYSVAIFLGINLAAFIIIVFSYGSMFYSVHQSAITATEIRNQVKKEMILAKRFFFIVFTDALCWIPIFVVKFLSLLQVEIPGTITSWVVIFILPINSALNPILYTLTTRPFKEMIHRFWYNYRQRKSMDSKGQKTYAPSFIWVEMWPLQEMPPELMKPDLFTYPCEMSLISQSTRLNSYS
Regarding `CC(C)(CCl)C(=O)Nc1ccc(Sc2ccc(F)cc2)cc1`, the activity change, negative = inhibition was -28.2% (inactive).
`CSc1ccccc1-c1nnc(NC(=O)c2ccc3c(c2)OCCO3)o1`: the activity change, negative = inhibition was 23.7% (inactive).
Consider `CCOc1ccc(NC(=O)c2c(NCc3cccc(OC)c3OC)sc3c2CCC3)cc1`, for which the activity change, negative = inhibition is -17.6% (inactive).
On to `CCOc1ccc(N(C(=O)c2snc(C(N)=O)c2N)C(C(=O)NCC2CCCO2)c2c[nH]c3ccccc23)cc1` (centres undefined), for which the activity change, negative = inhibition was -6.04% (inactive).
Under `Cc1ccc(NC(=O)CCCn2c(=O)c3cccn3c3ccccc32)cc1Cl` stands -24.4% (inactive); under `O=C(Cn1nc(Cc2cccnc2)c2ccccc2c1=O)N1CCN(c2ccccc2F)CC1`, 5.94% (inactive).
Consider `COCCn1c(=S)[nH]c2cc(C(=O)NCCc3ccc(OC)c(OC)c3)ccc2c1=O`, for which the activity change, negative = inhibition is 2.84% (inactive).
Under `O=C1/C(=C/c2ccc(F)cc2)SC(=S)N1CCCC(=O)N1CCCCC1CCO` (centres undefined) stands -99.6% (active); under `O=C(Nc1ccccc1Cl)N1CCC(CN2CCCC2)CC1`, 2.65% (inactive).
Regarding `CCOc1ccccc1C(=O)Nc1ccc(S(=O)(=O)N2CCCCC2c2cccnc2)cc1` (centres undefined), the activity change, negative = inhibition was -12.4% (inactive).
Consider `Cc1ccc(C2C=C(c3ccc(Cl)cc3)Nc3nc(NC(=O)CCC(=O)O)nn32)cc1` (centres undefined), for which the activity change, negative = inhibition is -0.127% (inactive).
Under `CC(=O)Oc1ccccc1C(=O)Nc1ncc([N+](=O)[O-])s1` stands -60.7% (active).
Turning to `COc1ccc(OC)c(NC(=O)CSC2=Nc3ccccc3C3=NC(CC(=O)NCc4ccc(F)cc4)C(=O)N23)c1` (centres undefined), the activity change, negative = inhibition was -11.9% (inactive).
Regarding `O=[N+]([O-])/C=C/c1ccc2c(ccn2Cc2ccccc2)c1`, the activity change, negative = inhibition was -93.7% (active).
`CCOc1ccc(N2CC(c3nc4ccccc4n3CCOc3ccc(OC)cc3)CC2=O)cc1` (centres undefined): the activity change, negative = inhibition was -13% (inactive).
With `COc1cc(OC)c(OC)cc1/C=C/c1nc2ccccc2c(=O)n1-c1ccc(Br)c(C)c1` the figure was -16.8% (inactive); with `CCCS(=O)(=O)c1c(Nc2ccccc2C)sc(C(=O)c2ccccc2)c1N`, -38.6% (inactive).
With `COc1cccc2sc(N(CCCN(C)C)C(=O)C(c3ccccc3)c3ccccc3)nc12` the figure was -77.3% (active); with `Cc1ccc(C2c3[nH]c4ccccc4c3CCN2C(=O)c2cccc(C)c2)cc1` (centres undefined), -10.4% (inactive); with `Cc1ccc(-n2nc(C)c(/C=N/NC(=O)c3cccs3)c2Cl)cc1`, -17.6% (inactive).
In the case of `Nc1nonc1-n1nnc(C(=O)N/N=C\c2ccncc2)c1CN1CCCCC1`, the activity change, negative = inhibition is 7.31% (inactive).
Take `COC(=O)c1c(NC(=O)c2cc(=O)c3c(C)cc(C)cc3o2)sc2c1CCCC2`: the activity change, negative = inhibition is 3.21% (inactive).
Regarding `O=C(CSc1ccc([N+](=O)[O-])cn1)Nc1ccc(N2CCOCC2)c(Cl)c1`, the activity change, negative = inhibition is -1.58% (inactive).
`COc1cc(CNC2CCCCC2)c(Br)cc1OC1CCCC1`: the activity change, negative = inhibition was -7.24% (inactive).
With `O=C1Cc2cc(S(=O)(=O)Nc3ccc(OC(F)(F)F)cc3)cc3c2N1CCC3` the figure was -19.8% (inactive).
Under `CCCCOc1ccc(CN2C(=O)C(=O)c3cc(Br)cc(C)c32)cc1OC` stands -71.4% (active); under `CCN(CCCNC(=O)CSc1cc(=O)n(C)c2cc(Cl)ccc12)c1cccc(C)c1`, 14% (inactive); under `O=C(COC(=O)c1ccccn1)NNC(=O)c1ccc(Br)cc1`, -5.4% (inactive).
Under `Cn1c(SCC(=O)N2CCCc3ccccc32)ncc(C(=O)Nc2ccc(F)cc2)c1=O` stands -2.51% (inactive); under `CCOC(=O)N1CCc2c(sc(NCc3cccc(F)c3)c2C(=O)Nc2ccccc2OCC)C1`, -69.1% (active); under `O=C(OCC(O)C(O)COC(=O)c1ccccc1)c1ccccc1` (centres undefined), -12.8% (inactive).
In the case of `O=C(NCc1cccnc1)c1cn(-c2ccccc2)nc1-c1cccs1`, the activity change, negative = inhibition is -17.9% (inactive).
With `CC(C)Cn1c(=O)c2ccccc2n2c(CCC(=O)NCc3ccccn3)nnc12` the figure was 1.58% (inactive); with `NC(=O)COc1ccc(/C=N/NC(=O)C2CCCN2S(=O)(=O)c2ccc(Cl)cc2)cc1` (centres undefined), -2.72% (inactive).
As for `COc1cc(/C=C2/C(=O)NN(c3ccc(F)cc3)C2=O)cc([N+](=O)[O-])c1O`, the activity change, negative = inhibition was -12.2% (inactive).
Consider `O=C(NCCS(=O)(=O)N1CCN(c2ccc(F)cc2)CC1)c1ccccc1Br`, for which the activity change, negative = inhibition was -4.07% (inactive).
Under `COC(=O)[C@@H]1CC2=CC(=O)CC[C@]2(C)[C@@]23O[C@@H]2C[C@@]2(C)[C@@H](CC[C@@]24CCC(=O)O4)[C@H]13` stands 12.2% (inactive).
Consider `c1ccc2c(NC3C4CC5CC(C4)CC3C5)nc(N3CCOCC3)nc2c1` (centres undefined), for which the activity change, negative = inhibition was -78.7% (active).
As for `OCc1ccc(-c2ccccc2)c(-c2ccccc2)c1`, the activity change, negative = inhibition was -64.5% (active).
`CCc1nc2nc(C)cc(Nc3ccc(F)c(Cl)c3)n2n1`: the activity change, negative = inhibition is -7.58% (inactive).
Under `COc1ccc(C)cc1N(C)C(=O)c1c(C)oc2ncnc(N3CCOCC3)c12` stands -0.158% (inactive).
With `Cc1ccc2nc(-c3ccc(O)cc3)c(Nc3ccc4c(c3)OCO4)n2c1` the figure was 15.3% (inactive); with `CCCCOc1ccc(Cn2c(=O)oc3ccc(C)cc32)cc1OC`, -39.4% (inactive).
Under `Cc1c(C)n(Cc2ccc(Cl)cc2)c2ccc(C(=O)NCCc3ccc(S(N)(=O)=O)cc3)cc12` stands -10.3% (inactive); under `CCOC(=O)c1c(C)[nH]c(=S)c(C#N)c1-c1ccccc1`, -118% (active).
For `CCn1c(CSc2nc(C)cc(C)n2)nnc1SCC(N)=O`, the activity change, negative = inhibition was 13.9% (inactive).
In the case of `CCN1CCN(C(c2ccc(C)cc2)c2c(O)cc(C)n(Cc3ccco3)c2=O)CC1` (centres undefined), the activity change, negative = inhibition was -15.2% (inactive).
Under `Cc1ccc(Cl)cc1N1CCN(C(=O)c2cnc3c(-c4ccc(F)cc4)c(C)nn3c2C)CC1` stands -19.1% (inactive); under `Cc1cccc(Cn2c(SCc3ccc(C(=O)N4CCC(C)CC4)cc3)nc3ccncc32)c1`, -27.4% (inactive).
Under `COC(=O)/C=C(/C)N` stands 5.99% (inactive).
With `O=C(CCl)Nc1ccc(Sc2ccc(NC(=O)CCl)cc2)cc1` the figure was -96.8% (active); with `CCOC(=O)c1c(NC(=O)CSc2nnc(Cc3csc(N)n3)n2C)sc(C)c1C`, -1.84% (inactive); with `COC(=O)c1cc(Cl)c(NC(C)=O)cc1OC`, -14.6% (inactive).
With `CN[C@@H]1[C@@H](O)[C@@H](O[C@@H]2[C@H](O)[C@H](O[C@H]3OC(CN)=CC[C@H]3N)[C@@H](N)C[C@H]2N)OCC1(C)O` (some centres undefined), the activity change, negative = inhibition was -9.15% (inactive).
Take `CCOc1ccccc1NC(=O)c1ccc2c(c1)CCN2S(=O)(=O)c1ccc(C)cc1`: the activity change, negative = inhibition was 1.03% (inactive).
`Cc1cccc(C)c1NC(=O)c1ccc(N)cc1`: the activity change, negative = inhibition is 14.2% (inactive).
Consider `O=C(OCC(O)CO)c1ccccc1Nc1ccnc2c(C(F)(F)F)cccc12` (centres undefined), for which the activity change, negative = inhibition is -23.3% (inactive).
With `O=C(NNC(=O)C1CCC1)c1ccccc1`, the activity change, negative = inhibition was -1.83% (inactive).
Under `Cc1cccc2sc(N(CCCN(C)C)C(=O)CCS(=O)(=O)c3ccccc3)nc12` stands 10.5% (inactive); under `CC(Nc1nc(N2CCCC2)nc2ccccc12)c1ccccc1` (centres undefined), -10.3% (inactive); under `Cc1nnc(N/N=C/c2ccccn2)[nH]c1=O`, 5.71% (inactive).
Under `COC(=O)/C=C\C(=O)Nc1cccc([N+](=O)[O-])c1` stands -90.5% (active); under `COCCCN1CCC(NC(=O)c2cc(Cl)c(N)c3c2OCC3)CC1`, -9.44% (inactive); under `Cc1cc(NC(=O)CSCC(=O)NC(C)c2ccccc2)no1` (centres undefined), 3.67% (inactive).
Take `CC(O)COc1ccccc1` (centres undefined): the activity change, negative = inhibition is 1.89% (inactive).
Consider `Cc1cc(-c2n[nH]c(=S)n2/N=C/C(Br)=C/c2ccccc2)n[nH]1`, for which the activity change, negative = inhibition is -5.02% (inactive).
Regarding `O=S(=O)(NCCS(=O)(=O)N1CCN(c2ccccc2)CC1)c1ccc(Cl)cc1`, the activity change, negative = inhibition is -36.9% (inactive).
For the compound `Cc1cc2c(cc3c(SCc4cccc(Cl)c4)nnc(C)n32)o1`, the activity change, negative = inhibition was -4.3% (inactive).
As to `O=C(OCc1ccccc1)c1ccc(O)cc1`, the activity change, negative = inhibition is 3.77% (inactive).
For the compound `CCCNC(=O)CCC(=O)N1Cc2ccccc2Oc2ncccc21`, the activity change, negative = inhibition was -2.12% (inactive).
Under `C=C(C)COc1ccc(-c2nc(N)ncc2-c2ccccc2OC)c(O)c1` stands -62% (active); under `Cc1ccc(-n2nc(CO)c(C(=O)NCCc3ccccc3)n2)cc1`, -19.5% (inactive); under `Cc1ccc(-c2cnc(NCc3ccc(C(C)C)cc3)n2C)cc1`, -10.2% (inactive).
Turning to `CCOCC(=O)NCc1ccc2c(c1)cc(C)n2C`, the activity change, negative = inhibition was -74.1% (active).
With `CC(Oc1ccc(Br)cc1)C(=O)NC1CCCCCC1` (centres undefined) the figure was -9.73% (inactive); with `COC(=O)C(NC(C)=O)(Nc1nc2c(s1)CCCC2)C(F)(F)F` (centres undefined), -2.87% (inactive); with `CCC1=Nc2cc(C(=O)NCCCN3CCOCC3)ccc2Sc2ccc(Br)cc21`, -16.7% (inactive).
Turning to `Cc1nc(SCC(=O)Nc2ccc(C(=O)O)cc2)n[nH]1`, the activity change, negative = inhibition is -9% (inactive).
Consider `COc1ccc(OC)c(CNC(=O)CN2C(=O)CCn3nc(-c4cn(C)c5ccccc45)cc32)c1`, for which the activity change, negative = inhibition was -2.73% (inactive).
Under `CC(=O)c1ccc(N2CCN(c3nc4c(S(=O)(=O)c5ccccc5)nnn4c4ccc(Cl)cc34)CC2)cc1` stands -10.3% (inactive); under `C#CCOc1ccc(/C=C2/C(=O)NN(c3ccccc3)C2=O)cc1OC`, -66.6% (active).
With `O=C(Nc1ccccc1)c1nnsc1S(=O)(=O)c1ccc(Cl)cc1`, the activity change, negative = inhibition is -68.7% (active).
Regarding `O=C(CCS(=O)(=O)c1cc(Br)cc2c1N(C(=O)C1CC1)CC2)Nc1ccc(Br)cc1F`, the activity change, negative = inhibition was 2.95% (inactive).
Under `CCOC(=O)c1ccc(NC(=O)c2c(NCc3cccs3)sc3c2CCCC3)cc1` stands -24.5% (inactive); under `O=c1cnnc(Nc2ccccc2)[nH]1`, 9% (inactive); under `CCCCNC(=O)c1ccc(-n2c(=S)[nH]c3ccccc3c2=O)cc1`, -80.7% (active).
`CCn1c(C)c(C)c2cc(C(=O)NCCc3cc(OC)ccc3OC)ccc21`: the activity change, negative = inhibition is -30.2% (inactive).
Under `CCOC(=O)c1c(S(=O)(=O)NCC(=O)Nc2ccc(Cl)c(C(F)(F)F)c2)c(C)n(C)c1C` stands -8.26% (inactive).
Under `Cc1ccccc1CN1C(=O)c2ccccc2Sc2ccc(C(=O)NCCCN3CCOCC3)cc21` stands -22.1% (inactive) and -63.9% (active).
